Source: PubChem BioAssay AID449762 (Southern Research Specialized Biocontainment Screening …, 2010)
Screen size: about 330,000 compounds; about 1,900 (0.58%) were called active. Roughly 4% stayed inconclusive and do not appear here. These entries were drawn from the full list. Potency and affinity values are given separately. A number with no mark means an inactive call. Cut-off read from the data, not from the text of the source: inconclusive = inhibition above about 70% without an active follow-up result; inactive = below that.

Experiment: M. tuberculosis growth inhibition, HTS (AID 449762);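 note: bacterial growth assessed after seven days of incubation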
Details: M. tuberculosis H37Rv growth inhibition, 7H9 media; at 25 µM; hits give high values

SMILES	inhibition
CSc1ccccc1OCc1cc(C(=O)N2CCSCC2)no1	4.18%
COCC1CCN(C(=O)c2cc(COc3ccccc3SC)on2)C1 (stereo not drawn)	-1.2%
CCOC(=O)[C@@]12C(=O)C(=O)N[C@]1(c1ccccc1)C1OCCCC12 (stereo partly drawn)	1.95%
COc1ccc(Cn2c(-c3ccc(C)cc3)nc3c(c(=O)c4ccccc4n3C)c2=O)cc1	-5.96%
Cn1c2ccccc2c(=O)c2c(=O)n(Cc3ccco3)c(-c3ccc(F)cc3)nc21	0.8%
Cc1noc(C)c1CSCC(=O)Nc1cccc(C(F)(F)F)c1	-7.37%
CCCCCCc1cc2cc(C(=O)Nc3ccccc3)c(=O)oc2cc1O	-5.44%
CCCCCCc1cc2cc(C(=O)NC)c(=N)oc2cc1O	2.6%
CCc1ccc(CNn2cnnc2SCC(=O)NC(C)(C)C)cc1	-7.47%
CC1CN(CC(=O)Nc2ccc([N+](=O)[O-])cc2Br)CC(C)O1 (stereo not drawn)	0.73%
CCC/C(=N/NC(=O)c1ccccc1Cl)c1ccccc1	8.2%
NC(N)=NNC(=O)c1ccccc1Cl	-5.25%
CN(Cc1ccccc1)CC(O)COc1ccc(CNCc2nccn2C)cc1 (stereo not drawn)	-8.78%
NC(=O)CC(NC(=O)c1ccccc1)c1ccc(N2CCC(Cc3ccccc3)CC2)c([N+](=O)[O-])c1 (stereo not drawn)	5.54%
CC(C)OCCCn1c(-c2ccco2)nc2nc3ccccc3nc21	0.09%
CCCCCn1c(-c2ccco2)nc2nc3ccccc3nc21	16.5%
C/C(=N\OCC(=O)Nc1ccccc1C(C)(C)C)c1ccc2c(c1)OCCO2	9.78%
O=C(Cn1cnc2scc(-c3ccc(Br)cc3)c2c1=O)N1CCOCC1	2.04%
Clc1ccc(CNC23CN4CN(CN(C4)C2)C3)c(Cl)c1	-14.8%
O=C(Nc1ccncc1)c1cc(S(=O)(=O)N2CCCC2)ccc1Cl	5.2%

SMILES	inhibition
N#Cc1nc(-c2ccc(OCc3ccccc3Cl)cc2)oc1NCCCn1ccnc1	0.78%
N#Cc1nc(-c2ccc(OCc3ccc(Cl)cc3)cc2)oc1NCCCn1ccnc1	0.8%
COc1ccc(C2C(C(C)=O)=C(O)C(=O)N2c2cccnc2)c(OC)c1 (stereo not drawn)	-10.5%
Cc1cccc(N2C(=O)C(Cl)=C(N3CCOCC3)C2=O)c1	-0.44%
O=C1C(Cl)=C(N2CCOCC2)C(=O)N1c1cccc(C(F)(F)F)c1	8.59%
CCOC(=O)C(=O)N1CCC(Cc2ccccc2)CC1	1.59%
CCOCC(=O)N1CCC(Cc2ccccc2)CC1	12.3%
Cc1oc(-c2ccccc2F)nc1CSCC(=O)NC1CCCC1	-11.2%
CC(C)(Oc1ccc(F)cc1)C(=O)OCC(=O)c1ccc(S(C)(=O)=O)cc1	3.45%
CCOC(=O)c1nn(-c2cccc(Cl)c2)c2nc(Nc3ccccc3)cc(=O)n12	-3.5%
CCOC(=O)c1nn(-c2ccc(F)cc2)c2nc(Nc3ccccc3)cc(=O)n12	38.7%
O=C(Nc1ccccc1)C1CC(=O)n2ncnc2N1 (stereo not drawn)	-4.59%
Cc1ccc(S(=O)(=O)N2[C@@H](c3ccc(Br)cc3)C(C(=O)O)=CC[C@H]2c2ccc(Cl)cc2)cc1	9.55%
CCN(CC)C(=O)c1ccc(C(=O)c2c(C)cc(C)cc2C)cc1	-0.54%
COc1ccc2c(Cl)c(-c3nnc(SCC(=O)c4ccccc4)n3C)sc2c1	5.59%
COc1ccc2c(Cl)c(-c3nnc(SCC(N)=O)n3C)sc2c1	-4.23%
COc1ccc(NC(=O)c2ccc3c(=O)n(-c4ccc(OC)cc4OC)c(=S)[nH]c3c2)c(OC)c1	40%
CC(=O)c1cccc(CN2CCC(CO)(CCCc3ccccc3)CC2)c1	-3.4%
Cc1ccccc1-c1ncc(CN2CCC(CO)(CCCc3ccccc3)CC2)cn1	22.1%
Cc1c(-n2cc(C(=O)O)c(=O)c3cc(F)c(N4CCCC4)c(F)c32)c(=O)n(-c2ccccc2)n1C	5.31%

SMILES	inhibition
Cc1cc(C)c(NC(=O)c2cn3c4c(c(N5CCN(C)CC5)c(F)cc4c2=O)OCC3C)c(C)c1 (stereo not drawn)	9.2%
CCOc1cc(S(=O)(=O)N2CCN(S(=O)(=O)CC)CC2)c(OCC)cc1-n1cnnn1	0.44%
O=C(O)/C=C/C(=O)Nc1nccs1	-2.62%
O=C1C(C=NCCCN2CCCC2=O)=C(O)c2ccccc21	-5.89%
COc1ccc(Cl)cc1NS(=O)(=O)c1cccc(C(=O)NC2CC2)c1	1.57%
COc1ccc(-c2oc(NC(C)=O)c(C#N)c2-c2ccc(OC)cc2)cc1	3.57%
COc1ccc(-c2oc(NC(=O)c3ccc(C)cc3)c(C#N)c2-c2ccc(OC)cc2)cc1	5.32%
Cc1cc(C(=O)O)cc(S(=O)(=O)Nc2c(C)nn(C)c2C)c1C	-1.21%
COc1cccc2cc(C(=O)OCc3ccccc3)c(=O)oc12	10.5%
CN1OC(COC(=O)c2ccc(Cl)cc2)CC1c1ccccc1 (stereo not drawn)	19.7%
CN1OC(COC(=O)c2ccccc2)CC1c1ccccc1 (stereo not drawn)	66.5%
CCCn1cc(S(=O)(=O)c2ccc(F)cc2)c(=O)c2cc(OCC)ccc21	4.19%
CC(=O)Nc1ccc(S(=O)(=O)Oc2cccc(/C=N/N=C3/NC(=O)C(CC(=O)O)S3)c2)cc1 (stereo not drawn)	-3.02%
O=C(Nc1ccc(Cl)cc1C(F)(F)F)C(Sc1cccc[n+]1[O-])c1ccccc1 (stereo not drawn)	16.4%
O=C(Nc1cccc(C(F)(F)F)c1)C(Sc1cccc[n+]1[O-])c1ccccc1 (stereo not drawn)	0.11%
CS(=O)(=O)N(CC(=O)Nc1ccc(Br)cc1F)C1CCCCC1	-1.79%
CC(=O)NCCC(=O)Nc1ccc(C(N)=O)cc1	3.35%
O=C(/C=C/c1ccc([N+](=O)[O-])cc1)OCC(=O)N1c2ccccc2Sc2ccccc21	3.32%
